TDP1 block: blocks human tyrosyl-DNA phosphodiesterase 1. recombinant TDP1, AlphaScreen DNA substrate cleavage. actives 0.28% (n = 350,000). Potency, µM (series often up to 130 µM), without a hit: top-dose activity change, negative = inhibition, most hits filed as inhibitors; also: potency is read from the fitted curve at half-maximal effect; % is scaled to controls: 0 for no effect and ±100 for the full control effect; nearly all actives have a fitted effect of over 40% in size
Target sequence (Q9NUW8 whole entry, looked up): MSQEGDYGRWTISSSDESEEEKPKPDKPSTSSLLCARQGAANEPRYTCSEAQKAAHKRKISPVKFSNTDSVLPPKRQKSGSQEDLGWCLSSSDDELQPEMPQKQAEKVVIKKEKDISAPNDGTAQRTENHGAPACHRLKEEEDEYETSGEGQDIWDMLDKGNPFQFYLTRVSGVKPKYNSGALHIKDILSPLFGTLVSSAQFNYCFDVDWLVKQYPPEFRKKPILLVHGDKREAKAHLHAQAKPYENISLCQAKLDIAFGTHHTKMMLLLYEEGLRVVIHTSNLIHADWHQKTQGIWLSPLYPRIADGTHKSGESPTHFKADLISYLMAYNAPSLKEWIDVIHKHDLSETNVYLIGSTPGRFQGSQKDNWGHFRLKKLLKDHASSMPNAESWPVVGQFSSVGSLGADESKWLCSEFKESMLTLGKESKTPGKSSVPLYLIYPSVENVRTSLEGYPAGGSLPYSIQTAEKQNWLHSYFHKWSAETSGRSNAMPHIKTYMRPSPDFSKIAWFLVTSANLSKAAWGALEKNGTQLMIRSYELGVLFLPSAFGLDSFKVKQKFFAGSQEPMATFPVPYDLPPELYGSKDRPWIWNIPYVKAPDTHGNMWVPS
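Steps: enzyme plus compound, 15 min RT; add biotin/phosphotyrosine-FITC oligonucleotide (15 nM final), react 5 min; add donor/acceptor beads (10 ug/ml final), 10 min; read AlphaScreen. Tdp1 at 1 nM final.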
Six1-Eya2 inh: inhibitors of human Six1/Eya2 interaction | Q15475+O00167 | AlphaScreen GST-Six1/His-Eya2 binding, biochemical; active compounds read low | activity change, % (test concentration not listed) | actives 0.56% (n = 360,000) | AID 651725; in the data active = activity change below about -65%; inconclusive = mostly about -30% to -63%; also: % is scaled to controls: 0 for no effect and ±100 for the full control effect
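AlphaScreen luminescence read after one hour at 37 °C in darkness. Pin-transferred compounds met GST-Six1 and His-Eya2 protein (5X stock 250 nM/500 nM) plus glutathione donor and Ni-chelate acceptor beads (5X, 50 ug/mL).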
JMJD2A Tudor: JMJD2A Tudor domain (human) inhibition; actives 4.4% (n = 390,000); AID 504339; AlphaScreen JMJD2A-Tudor / H3K4me3 peptide binding; Potency, µM (series often up to 114 µM), inactives show top-dose activity change, negative = inhibition, usual class: inhibitors; also: potency is read from the fitted curve at half-maximal effect; % is scaled to controls: 0 for no effect and ±100 for the full control effect; nearly all actives have a fitted effect of over 50% in size
BAZ2B block: blocks human BAZ2B. AlphaScreen BAZ2B-H3K14Ac peptide displacement. Potency, µM (series often up to 114 µM), for inactives: top-dose activity change, negative = inhibition, most hits filed as inhibitors. actives 4.4% (n = 360,000). AID 504333; also: potency is read from the fitted curve at half-maximal effect; % is scaled to controls: 0 for no effect and ±100 for the full control effect; nearly all actives have a fitted effect of over 60% in size
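AlphaScreen luminescence quantifies BAZ2B engagement of H3K14Ac peptide; the protein and biotinylated peptide are both at 50 nM final, buffer PBS pH 7.4 with 0.01% Tween-20, all steps at room temperature.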
CtBP-E1A inh: blocks the CtBP interaction with E1A; AlphaScreen GST-E1A/His-CtBP binding, 1536-well; active compounds read low; actives 0.49% (n = 340,000); activity change, % (concentration not given with the values); in the data active = activity change below about -65%; inconclusive = mostly about -30% to -63%; also: % is scaled to controls: 0 for no effect and ±100 for the full control effect
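Homogeneous bead-based format: GST-tagged E1A captured on glutathione donor beads, His-tagged CtBP on nickel acceptor beads; compounds precede bead addition by 2 h at 37 °C.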
HP1b chromo inh: inhibitors of HP1-beta chromodomain binding to methylated histone tails; Potency, µM (highest dose often 114 µM), for the others: top-dose activity change, negative = inhibition, most hits filed as inhibitors; AID 540317; AlphaScreen HP1-beta / biotin-H3K9me3 peptide binding; actives 0.56% (n = 390,000); also: potency is read from the fitted curve at half-maximal effect; nearly all actives have a fitted effect of over 70% in size
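Compound inhibition of the preformed complex between 50 nM HP1-beta and 50 nM biotinylated H3K9me3 peptide was read by AlphaScreen. Buffer was PBS pH 7.4 with 0.01% Tween-20. Incubations ran 30 min at room temperature, with 10 ug/mL donor/acceptor beads.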
The depositor's hits bear a star; ? = inconclusive; . = no result shown; [ ] = remark or other dose. Compounds with a hit are over-represented: about 5.3% of the library has one in this group of screens. Unless noted, calls follow the shape of the dose curve; as a rule, active = well fitted inhibition curve with a large enough effect; inconclusive = small, poorly fitted or top-dose-only effect; inactive = no such curve, though single readings can be large or run the other way.

SMILES | TDP1 block | Six1-Eya2 inh | JMJD2A Tudor | BAZ2B block | CtBP-E1A inh | HP1b chromo inh
C/C(=N\NC(=O)C1CCCN(S(=O)(=O)c2ccccc2)C1)c1ccncc1 (stereo unspecified) | 5% | -6 | 3% | -5% | -1 | 48%
[N-]=[N+]=CC(=O)CCCN1C(=O)c2ccccc2C1=O | 4% | 5 | -5%[57.1 µM] | 12% | 9 | 18%
N#Cc1nc(-c2ccco2)oc1N1CCc2ccccc2C1 | 10% | ? | ? | 25µM* | -21 | ?
Oc1ccc(O)c(Cc2nc3ccccc3s2)c1 | 8% | -4 | 13µM* | ? | -19 | 20µM*
C#CCOCCOCCOCCNc1nc(N2CCN(C(=O)[C@H](CCC(=O)O)n3cc(C(N)[C@H](C)CC)nn3)CC2)nc(N2CCN(C(=O)[C@H](CCC(=O)O)n3cc(C(N)[C@H](C)CC)nn3)CC2)n1 (stereo partly specified) | 1% | 16 | ? | 79µM* | 0 | -16%
Cc1cc2cc(C(c3nnnn3Cc3ccccc3)N3CCc4ccccc43)c(=O)[nH]c2cc1C (stereo unspecified) | -3% | -19 | ? | ? | -12 | -1%
CCOc1ccccc1CN(CCc1ccc2c(c1)OCO2)Cc1cccc(OC)c1OC | . | . | 4.5µM* | 50µM* | . | ?
COc1ccccc1OCC(=O)NCCCn1ccnc1 | 5% | 5 | -33% | 79µM* | . | 17%
CCOc1ccccc1CNC(=O)c1cc2occc2n1C | 3% | -29 | -35% | 45µM* | -14 | ?
O=[N+]([O-])c1ccc(O)c(/C=N/Nc2ccccn2)c1 | 8% | -90* | ? | 4.5µM* | -92* | 23%
COc1ccc(OC)c(C(=O)NC(CC(N)=O)c2ccc(N3CCC(Cc4ccccc4)CC3)c([N+](=O)[O-])c2)c1 (stereo unspecified) | . | -4 | ? | 45µM* | -8 | -20%
COc1cc(OC)cc(C(=O)Nc2nc(CC(=O)NC(C)c3ccccc3)cs2)c1 (stereo unspecified) | 2% | -8 | -32% | 50µM* | 1 | 0%
COc1ccc(-c2cc3ccccc3n2CC(O)CN2CCC(C)CC2)cc1 (stereo unspecified) | 2% | -11 | 18µM* | 50µM* | -9 | ?
CCC1Sc2ccc(S(=O)(=O)CCC(=O)Nc3ccc(C(=O)OC)cc3)cc2NC1=O (stereo unspecified) | . | -2 | 20µM* | ? | -5 | ?
O=C(CCS(=O)(=O)c1ccc(Br)cc1)Nc1ccc(Cl)cc1F | 0% | 2 | -13%[57.1 µM] | 3% | 1 | 34%
Cc1c(Cl)cccc1NC(=O)CN1C(=O)COc2ccc(S(=O)(=O)Nc3ccccc3)cc21 | 3% | . | -1% | -12% | . | 18%
COc1ccc(N2C(=O)/C(=C/N(C)C)NC2=S)cc1 | . | -1 | 18µM* | -12% | 7 | ?
COc1cccc(CN2CCN(Cc3cc(OC)c(OC)cc3OC)CC2)c1 | . | 2 | 1.6µM* | 20µM* | 10 | 18µM*
COc1cc(CN(C(=O)c2cccc(C)c2)c2ccccn2)cc(OC)c1OC | -1% | . | 5% | -9% | . | 60%
Cc1ccc(CC(=O)NCCCc2ccccc2)cc1 | 3% | 5 | 14% | 1% | -1 | 14%
Cc1cc(C)c(CSc2ncc(-c3ccc([N+](=O)[O-])cc3)[nH]2)c(C)c1 | 8% | -20 | ? | 10µM* | -22 | ?
Cc1ccc(Cl)cc1NC(=O)c1ccc2nc(CCc3ccccc3)oc2c1 | 3% | . | -5% | 1% | . | 28%[57 µM]
Cn1c(=O)[nH]c(=O)c2c1[nH]c(=S)n2Cc1ccc(Cl)cc1 | . | -5 | 3.2µM* | 22µM* | . | 14µM*
O=C(Nc1ccc2c(c1)CCCN2C(=O)c1cccs1)c1ccc(F)c(F)c1 | 9% | . | -5% | -19% | . | 36%
COc1cc(/C=C/c2[nH]c(=O)[nH]c(=O)c2[N+](=O)[O-])cc([N+](=O)[O-])c1O | . | -18 | ? | 56µM* | . | -8%
COc1ccc(-c2noc(Cn3c(=O)c4ccccc4n(CC(=O)Nc4cccc(OC)c4)c3=O)n2)cc1 | 6% | . | 1% | -10% | . | 33%
Cc1cc(=O)n(CC(=O)N2CCN(c3ccc(F)cc3)CC2)c2c1c(C)nn2C | 7% | . | -20% | ? | . | 13%
COc1ccc(OC)c(NC(=O)CCN2CCCC(C)C2)c1 (stereo unspecified) | 8% | 0 | -17% | 8% | 8 | 24%
Cn1cnnc1SC1CCCCC1NS(=O)(=O)c1ccccc1 (stereo unspecified) | 5% | 2 | -10% | 11% | -10 | 32%
CC1=NN(c2cccc(C(=O)O)c2)C(=O)/C1=C\C=C/c1ccccc1 | 8% | 4 | ? | ? | 2 | ?
